Measured values as given in PubChem BioAssay (Tox21).
Inconclusive results are not listed. Active and inactive are the calls of the source. Unless noted, calls follow the shape of the dose curve; as a rule, active = well fitted curve in the direction sought with a large enough effect in the repeat runs; inconclusive = weak or mixed curves; inactive = no such curve, though single readings can be large; an effect the other way counts as inactive or inconclusive.

Experiments:
[1] = qHTS assay to identify small molecule antagonists of the progesterone receptor (PR) signaling pathway - cell viability counter screen (AID 1346798); also: nearly all actives have a fitted effect of over 50% in size; also: potency is read from the fitted curve at half-maximal effect; as to activity change, negative = cytotoxicity: series mostly up to about 92 µM
Outline: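 ATP content as viability readout: CellTiter-Glo luminescence, 30 min room temperature, in PR-UAS-bla HEK293T cells after 16 hr compound/R5020 treatment at 37C and 5% CO2.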

[2] = qHTS assay to identify small molecule agonists of the progesterone receptor (PR) signaling pathway - cell viability counter screen (AID 1346799; calls by dose curve; also: nearly all actives have a fitted effect of over 45% in size; also: potency is read from the fitted curve at half-maximal effect)
Outline: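 Cytotoxicity in PR-bla HEK293T cells: 16 h compound, 37C; CellTiter-Glo added post-FRET read; luminescence after 30 min RT.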

[3] = qHTS assay to identify small molecule antagonists of the TGF-beta/Smad signaling pathway - cell viability counter screen (AID 1346824); also: nearly all actives have a fitted effect of over 50% in size
Outline: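 SBE-bla HEK 293T cells, incubated overnight, then compound plus 0.25 ng/mL TGF-beta1 (stock added) for 5 hr at 37 C. Viability was read in the same wells by CellTiter-Glo luminescence after 30 min at room temperature.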

[4] = qHTS assay to identify small molecule agonists of the TGF-beta/Smad signaling pathway - cell viability counter screen (AID 1346829); also: top concentration of the series differs between compounds; nearly all actives have a fitted effect of over 45% in size
Outline: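 Same-well cytotoxicity: CellTiter-Glo added after the 2 hr room-temperature beta-lactamase substrate step, luminescence measured 30 min later; cells had 5 hr of compound at 37 C.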

[5] = qHTS assay to identify small molecule agonists of the TGF-beta/Smad signaling pathway (AID 1346859; active = well fitted activation curve with a large enough effect in the signal ratio in the repeat runs, not every such curve was filed as active; the % refers to the signal ratio; also: series mostly up to about 77 µM)
Outline: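 Stable Smad binding element-beta-lactamase HEK 293T cells; 5 hr compound exposure at 37 C under 5% CO2; 2 hr room-temperature substrate step; fluorescence excited at 405 nm, collected at 460 nm and 530 nm.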

[6] = molecular target: Thyrotropin-releasing hormone receptor (Homo sapiens) (UniProt P34981); assay: qHTS assay to identify small molecule antagonists of the thyrotropin-releasing hormone receptor (TRHR) signaling pathway (AID 1346877; active = well fitted inhibition curve with a large enough effect in the repeat runs, not every such curve was filed as active; also: series mostly up to about 51 µM)
Thyrotropin-releasing hormone receptor (Homo sapiens), sequence (P34981 whole entry, looked up): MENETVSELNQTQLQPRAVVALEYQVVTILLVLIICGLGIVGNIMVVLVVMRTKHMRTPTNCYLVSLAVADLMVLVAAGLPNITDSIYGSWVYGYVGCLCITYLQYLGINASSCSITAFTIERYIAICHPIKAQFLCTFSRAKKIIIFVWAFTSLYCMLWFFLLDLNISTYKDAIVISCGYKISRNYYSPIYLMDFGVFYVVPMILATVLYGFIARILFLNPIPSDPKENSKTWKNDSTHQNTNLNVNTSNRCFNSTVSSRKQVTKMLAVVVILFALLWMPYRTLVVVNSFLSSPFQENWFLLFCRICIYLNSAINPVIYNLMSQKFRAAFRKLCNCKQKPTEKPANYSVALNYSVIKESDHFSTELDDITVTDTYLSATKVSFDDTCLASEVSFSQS
Outline: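 Cells (TRHR-HEK293) are plated and kept 18 h at 37 °C/5% CO2. A calcium-sensitive dye is added for 2 h, compound follows for 5 min at room temperature, and TRH is then given at 1 nM final.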

[7] = molecular target: Thyrotropin-releasing hormone receptor (Homo sapiens) (UniProt P34981); assay: qHTS assay to identify small molecule agonists of the thyrotropin-releasing hormone receptor (TRHR) signaling pathway (AID 1346891; calls by dose curve;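 also: HEK293 cells expressing TRHR with calcium dye readout; series mostly up to about 58 µM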)
Outline: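 In 1536-format, 1500 TRHR-Hek293 cells per well grew 18 h, took up calcium dye for 2 h at 37 °C, received compound, and were read kinetically; 15-point titrations, triplicates.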

[8] = Caspase-3/7 induction in HepG2 cells by small molecules, qHTS assay (AID 1346978); also: nearly all actives have a fitted effect of over 15% in size
Outline: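 Wild-type HepG2 cells, 2,000/well, settled 5 hr at 37 C and 5% CO2, then compound-treated for 17 hr; caspase-3/7 activity read by luminescent Caspase-Glo 3/7 after 30 min at room temperature.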

[9] = Caspase-3/7 induction in CHO-K1 cells by small molecules, qHTS cell viability counter screen (AID 1346979); also: nearly all actives have a fitted effect of over 35% in size
Outline: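 To flag cytotoxic compounds, treated CHO-K1 wild-type cells were given CellTiter-Fluor at 16hr and read fluorescently after 1hr at 37C; the caspase-3/7 luminescence was measured in these same wells.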

[10] = Human pregnane X receptor (PXR) small molecule agonists, qHTS cell viability counter screen (AID 1346977); also: nearly all actives have a fitted effect of over 50% in size; also: potency is read from the fitted curve at half-maximal effect
Outline: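 Readout is CellTiter-Fluor fluorescence from PXR-Luc HepG2 cells. Plated cells rested 5hr, then were treated with compounds for 24hr at 37C and 5% CO2, with reagent present during the last hour.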
% is scaled to controls: 0 for no effect and ±100 for the full control effect.

COCCOCCOCCOCCOC
active: Potency [1] 21.7 µM | Potency [2] 21.7 µM
inactive: Potency [3] | Potency [4] | outcome [5] | outcome [6] | Potency [7] | outcome [8] | Potency [9]

CC(=O)SCc1ccco1
inactive: Potency [1] | Potency [2] | Potency [3] | Potency [4] | outcome [5] | outcome [6] | Potency [10] | outcome [8] | Potency [9]

CC1=CC(=O)/C(=C(/C)O)C(=O)O1
inactive: Potency [1] | Potency [2] | Potency [3] | Potency [4] | outcome [5] | outcome [6] | Potency [10] | outcome [8] | Potency [9]

CC(C)CCCC(C)CCO (stereo not drawn)
inactive: Potency [1] | Potency [2] | Potency [3] | Potency [4] | outcome [5] | outcome [6] | Potency [7] | outcome [8] | Potency [9]

CCCC(=O)OCC
inactive: Potency [1] | Potency [2] | Potency [3] | Potency [4] | outcome [5] | outcome [6] | outcome [8] | Potency [9]

O=CNc1ccccc1
inactive: Potency [1] | Potency [2] | Potency [3] | Potency [4] | outcome [5] | outcome [6] | Potency [7] | outcome [8] | Potency [9]

CCCCOC(=O)c1ccccc1C(=O)OCC(CC)CCCC (stereo not drawn)
inactive: Potency [1] | Potency [2] | Potency [3] | Potency [4] | outcome [5] | Potency [7] | Potency [10] | outcome [8] | Potency [9]

Cc1ccc(C)o1
inactive: Potency [1] | Potency [2] | Potency [3] | Potency [4] | outcome [5] | outcome [6] | Potency [10] | outcome [8] | Potency [9]

COc1ccc(OC)c(OC)c1
inactive: Potency [1] | Potency [2] | Potency [3] | Potency [4] | outcome [5] | Potency [7] | Potency [10] | outcome [8] | Potency [9]

N[C@H]1C(O)O[C@H](CO)[C@H](O)[C@@H]1O (stereo partly drawn)
inactive: Potency [1] | Potency [2] | Potency [3] | Potency [4] | outcome [5] | outcome [6] | Potency [10] | outcome [8] | Potency [9]

N#Cc1c(F)cccc1F
inactive: Potency [1] | Potency [2] | Potency [3] | Potency [4] | outcome [5] | outcome [6] | Potency [7] | outcome [8] | Potency [9]

O=C1c2cccc(O)c2C(=O)c2c(O)cc(CO)cc21
inactive: Potency [1] | Potency [2] | Potency [3] | Potency [4] | outcome [5] | outcome [6] | outcome [8] | Potency [9]
active: Potency [10] 38.6 µM

CCCCCCc1ccc(N)cc1
inactive: Potency [1] | Potency [2] | Potency [3] | Potency [4] | outcome [5] | outcome [6] | Potency [7] | outcome [8] | Potency [9]

CC[C@@H]1C[C@H](N(Cc2cc(C(F)(F)F)cc(C(F)(F)F)c2)C(C)=O)c2cc(C(F)(F)F)ccc2N1C(=O)OC(C)C
inactive: Potency [1] | Potency [2] | Potency [3] | Potency [4] | outcome [5] | outcome [6] | Potency [7] | outcome [8] | Potency [9]

CCCCCCCCCCCCCCCCCBr
inactive: activity change, negative = cytotoxicity [1] -0.341% [at 18.9 µM] | activity change, negative = cytotoxicity [2] 10.6% [at 19 µM] | viability change, negative = cytotoxic [3] 1.56% [at 15.8 µM] | activity change, negative = cytotoxicity [4] 0.567% [at 15.8 µM] | activation [5] 2.19% [at 15.8 µM] | activity, negative = inhibition [6] -2.78% [at 10.5 µM] | activity change, negative = cytotoxicity [10] 1.63% [at 19 µM] | caspase activation [8] 0.0731% [at 19 µM] | activity change, negative = cytotoxicity [9] 6.07% [at 19 µM]

NCc1ccccc1
inactive: Potency [1] | Potency [2] | Potency [3] | Potency [4] | outcome [5] | Potency [7] | Potency [10] | outcome [8] | Potency [9]

O=C(O)/C=C/c1cnc[nH]1
inactive: Potency [1] | Potency [2] | Potency [3] | Potency [4] | outcome [5] | outcome [6] | Potency [7] | outcome [8] | Potency [9]

Cc1cc(CC(=O)O)c(C)n1-c1ccc(Cl)cc1
inactive: Potency [1] | Potency [2] | Potency [3] | Potency [4] | outcome [5] | Potency [7] | Potency [10] | outcome [8] | Potency [9]

c1ccc(-c2nc[nH]c2-c2ccccc2)cc1
inactive: Potency [1] | Potency [2] | Potency [3] | Potency [4] | outcome [5] | Potency [7] | Potency [10] | outcome [8] | Potency [9]

CC(=O)N(CC(=O)N(C)C)c1ccccc1
inactive: Potency [1] | Potency [2] | Potency [3] | Potency [4] | outcome [5] | outcome [6] | Potency [10] | outcome [8] | Potency [9]

CC(C)(C)c1ccc(S)cc1
inactive: Potency [1] | Potency [2] | Potency [3] | Potency [4] | outcome [5] | outcome [6] | Potency [7] | outcome [8] | Potency [9]

CCCCCC/C=C/C=O
inactive: Potency [1] | Potency [2] | Potency [3] | Potency [4] | outcome [5] | outcome [6] | Potency [7] | outcome [8] | Potency [9]

C=CCCCCCC
inactive: Potency [1] | Potency [2] | Potency [3] | Potency [4] | outcome [5] | outcome [6] | Potency [10] | outcome [8] | Potency [9]

O=C(O)C1CCC(C(=O)O)CC1 (stereo not drawn)
inactive: Potency [1] | Potency [2] | Potency [3] | Potency [4] | outcome [5] | outcome [6] | outcome [8] | Potency [9]

CC(=O)OCCc1ccccc1
inactive: Potency [1] | Potency [2] | Potency [3] | Potency [4] | outcome [5] | Potency [7] | Potency [10] | outcome [8] | Potency [9]
